# Hits are enriched below; roughly 0.92% of the tested compounds scored in any of these assays.
# RPL19A-GFP yeast = alters RPL19A-GFP fluorescence in TOR pathway yeast screen; S. cerevisiae RPL19A-GFP strain, flow cytometry, 3 h; active compounds read low; percent response vs DMSO, % at 10 µM; 0.3% of 330,000 active;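 active means percent response vs DMSO below 50%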;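 further: median channel GFP fluorescence of the barcoded RPL19A-GFP strain; ratio of sample median GFP to plate DMSO average so 100% = DMSO; lower means less RPL19A-GFP as with rapamycin TOR inhibition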
# CIT2 TOR yeast = alters CIT2-GFP fluorescence in TOR pathway yeast screen | S. cerevisiae CIT2-GFP strain, flow cytometry, 3 h; 100 means same as DMSO wells | GFP response vs DMSO, % at 10 µM | 0.065% of 320,000 active;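 active means GFP response relative to DMSO above a set limit, near the screen mean plus 3 SD, cut at about 150% in these data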;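 further: ratio of well median GFP fluorescence to mean of DMSO wells on the plate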
# LAP4-GFP MLPCN = yeast TOR pathway LAP4-GFP modulation | S. cerevisiae LAP4-GFP multiplex, flow cytometry GFP, 3 h; median GFP as percent of DMSO wells | GFP response vs DMSO, % at 10 µM | 0.34% of 320,000 active;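 active means GFP response vs DMSO above a set limit, about the screen mean plus 3 SD, cut at about 150% in these data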
# MEP2 TOR yeast = modulators of TOR pathway MEP2-GFP in S. cerevisiae; 0.51% of 330,000 active; GFP response vs DMSO, % at 10 µM; AID 2016; S. cerevisiae MEP2-GFP strain, flow cytometry GFP, 3 h; 100% = DMSO control level;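 active means GFP response versus DMSO above a set limit, roughly screen mean plus 3 SD, cut at about 180% in these data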;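 further: median GFP fluorescence of the barcode-gated MEP2-GFP cells per well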
# AGP1-GFP MLPCN = alters AGP1-GFP fluorescence in TOR pathway yeast screen; 0.02% of 320,000 active; AID 2066; S. cerevisiae AGP1-GFP multiplex flow cytometry, 3 h; GFP as percent of DMSO wells; GFP response vs DMSO, % at 10 µM;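 active means GFP response relative to DMSO above a set limit, near screen average plus 3 SD, cut at about 150% in these data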;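 further: median GFP channel fluorescence of the gated AGP1 strain per well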
# LAP4 cherry2 = yeast LAP4-GFP modulation, second cherry pick; shares compounds with LAP4-GFP MLPCN; S. cerevisiae LAP4-GFP strain, flow cytometry GFP, 3 h; GFP response vs DMSO, % at 10 µM; 20% of 590 active; AID 2621;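 active means GFP signal as percent of the solvent control above about 150%, meaning raised reporter expression, limit read from the data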;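 further: ratio of well median GFP fluorescence to plate DMSO mean so 100% = DMSO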
# MEP2-GFP pick2 = yeast MEP2-GFP modulation, second cherry pick. S. cerevisiae MEP2-GFP strain, flow cytometry GFP, 3 h. 10% of 590 active. GFP response vs DMSO, % at 10 µM. shares compounds with LAP4-GFP MLPCN. AID 2622;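 active means GFP signal above 150% of the solvent control wells, that is a rise of more than half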;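 further: median channel GFP fluorescence of all gated yeast cells per well; ratio of median GFP to plate DMSO average so 100% = DMSO level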
# RPL19A-GFP pick2 = second confirmation of modulators of TOR reporter RPL19A-GFP in yeast. shares compounds with LAP4-GFP MLPCN. 3% of 590 active. AID 2623. S. cerevisiae RPL19A-GFP strain, flow cytometry GFP, 3 h; active compounds read low; 100% means same as DMSO wells. GFP response vs DMSO, % at 10 µM;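 active means under 65% GFP response relative to DMSO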;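 further: median GFP channel fluorescence per well over the all cells gate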
# CIT2-GFP pick2 = second confirmation of modulators of TOR reporter CIT2-GFP in yeast. GFP response vs DMSO, % at 10 µM. S. cerevisiae CIT2-GFP strain, flow cytometry GFP, 3 h; DMSO control wells read 100%. 8% of 590 active. shares compounds with LAP4-GFP MLPCN;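 active means GFP response vs DMSO above about 150%, limit read from the data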;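 further: median green fluorescence per well over all gated yeast cells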
# AGP1-GFP pick2 = reconfirmed modulator of AGP1-GFP TOR reporter in yeast. shares compounds with LAP4-GFP MLPCN. S. cerevisiae AGP1-GFP strain, flow cytometry GFP, 3 h. percent response vs DMSO, % at 10 µM. 590 tested, under 10 active. AID 2643;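 active means over 150 percent of DMSO response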;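 further: median GFP channel fluorescence over all cells without mother daughter split; sample median GFP divided by mean DMSO control so 100% equals DMSO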
# Yeast autofluor = compound is autofluorescent in yeast s288c cells; fluorescence change (kMESF span) at 33 µM; S. cerevisiae s288c, 520 nm autofluorescence, flow cytometry, 3 h; active compounds read high; zero means same as solvent-only cells; AID 2757; shares compounds with LAP4-GFP MLPCN; 610 tested, under 10 active;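 active means fluorescence span over the dose series, or activity score, above about 33, limit read from the data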
# s288c autofl DR = TOR screen hit shows autofluorescence in yeast s288c | shares compounds with LAP4-GFP MLPCN | S. cerevisiae s288c parental, compound autofluorescence, flow cytometry, 3 h | fluorescence change (span) at 33 µM | 110 tested, under 10 active;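 active means fluorescence change span, or the activity score built from it, above 25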
# TORC1 bypass gr = wildtype yeast growth loss with TORC1 bypass cells unaffected. shares compounds with LAP4-GFP MLPCN. S. cerevisiae BY4741 spot growth rating, 48-72 h; active compounds read low. growth rating (0-3) at 30 µM. 120 tested, under 10 active;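 active means growth rating at most 1 for wild type yeast while the TORC1 bypass strain still grows fully, rated 3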
# Starred values were filed as active, the others as inactive; . = no result shown; + = active, no number; [ ] = dose if it differs, or a comment.
SMILES,RPL19A-GFP yeast,CIT2 TOR yeast,LAP4-GFP MLPCN,MEP2 TOR yeast,AGP1-GFP MLPCN,LAP4 cherry2,MEP2-GFP pick2,RPL19A-GFP pick2,CIT2-GFP pick2,AGP1-GFP pick2,Yeast autofluor,others
CCCOc1ccc(C(=O)NNC(=S)NC(=O)CC)cc1,89,81,259*,107,87,.,.,.,.,.,1.4,s288c autofl DR=0.93;TORC1 bypass gr=3
CCOc1ccc(C(=O)N/N=C/c2ccc(SC)cc2)cc1,100,96,119,98,107,.,.,.,.,.,.,
Cc1noc(C)c1COc1ccc(C(=O)N2CCC(C(N)=O)CC2)cc1,103,114,98,105,100,.,.,.,.,.,.,
O=C(O)c1ccc(Oc2c(C(F)(F)F)oc3cc(O)ccc3c2=O)cc1,56,90,92,164,57,104,103,97,99,98,.,
O=C(c1ccc([N+](=O)[O-])cc1)N1CCN(C2=NS(=O)(=O)c3ccccc32)CC1,103,104,96,97,103,.,.,.,.,.,.,
O=C(/C=C/c1ccccc1[N+](=O)[O-])c1ccccc1Br,97,83,156*,104,92,.,.,.,.,.,8.8,
COc1ccc(CCNC2=C(Cl)C(=O)N(CCc3ccccc3)C2=O)cc1OC,98,90,109,112,97,.,.,.,.,.,0,
COc1ccc(OC)c(CN2CCN(C(=O)c3ccc(S(=O)(=O)Nc4ccccc4F)cc3)CC2)c1,94,98,97,94,98,.,.,.,.,.,.,
Cc1ccc(/C=C2\SC(=S)N(CC3CCCO3)C2=O)o1 (configuration not stated),102,113,171*,108,108,.,.,.,.,.,0.31,
O=C1c2cccc3c([N+](=O)[O-])ccc(c23)C(=O)N1CCc1ccccn1,96,123,152*,167,88,.,.,.,.,.,12,
Cc1cc(/C=C2/SC(=S)N(c3cccc(Cl)c3)C2=O)c(C)n1-c1cccnc1,107,120,154*,154,106,.,.,.,.,.,3.5,
COc1ccc2[nH]c3ccccc3c2c1,101,113,105,105,99,.,.,.,.,.,.,
O=[N+]([O-])c1c(Nc2ccccn2)cc(Cl)c2nonc12,162,456*,674*,951*,134,.,.,.,.,.,37*,
C/C(=N\NC(=O)c1cccc(Br)c1)c1ccccn1,111,96,169*,113,87,.,.,.,.,.,0.91,s288c autofl DR=0.16;TORC1 bypass gr=3
COCCCNC(=O)C1CCC(CNS(=O)(=O)c2ccc3c(c2)N(C(C)=O)CCO3)CC1 (configuration not stated),99,97,91,95,95,.,.,.,.,.,.,
O=C(/C=C/c1ccnc2ccccc12)c1cccs1,99,80,172*,100,112,.,.,.,.,.,0,
COc1ccc(N=Cc2nc(-c3ccccc3)oc2OC(C)=O)cc1,103,89,120,98,101,.,.,.,.,.,0,
COc1ccc(C(=O)/C=C2/C(=O)Nc3ccccc32)cc1,103,74,167*,97,71,.,.,.,.,.,-0.2,
COC(=O)C1=C(N)Oc2cc(C)n(CC3CCCO3)c(=O)c2C1c1ccccc1 (configuration not stated),103,107,105,107,106,.,.,.,.,.,.,
COc1ccc(CNC(=O)[C@H](C)NC(=O)C2CCN(S(=O)(=O)c3ccccc3)CC2)cc1,104,109,97,105,108,.,.,.,.,.,.,
CC(C)c1nnc(NC(=O)c2ccc3c(c2)OCO3)s1,99,103,100,97,98,.,.,.,.,.,.,
CC(C)(C)C(=O)Nc1sc2c(c1C#N)CCN(Cc1ccccc1)C2,96,91,102,100,95,.,.,.,.,.,.,
C=CCn1c(C)c(C(C)=O)c(N2CCOCC2)nc1=S,65,106,93,162,28,99,98,99,110,95,.,
Cc1ccsc1C(=O)Nc1ccc(S(=O)(=O)N2CCOCC2)cc1,97,98,108,101,96,.,.,.,.,.,.,
CC(C)(O)C#Cc1ccc(CN2CCN(C3CCCC3)C(CCO)C2)cc1 (configuration not stated),86,89,169*,93,110,99,105,100,103,100,.,
SMILES,RPL19A-GFP yeast,CIT2 TOR yeast,LAP4-GFP MLPCN,MEP2 TOR yeast,AGP1-GFP MLPCN,LAP4 cherry2,MEP2-GFP pick2,RPL19A-GFP pick2,CIT2-GFP pick2,AGP1-GFP pick2,Yeast autofluor,others
CCN(CC)c1ccc2cc(-c3nc4ccccc4[nH]3)c(=O)oc2c1,112,139,171*,200*,112,.,.,.,.,.,4.7,
COc1ccc([N+](=O)[O-])c(S(=O)(=O)c2ccccc2)n1,73,84,218*,85,108,.,.,.,.,.,0.81,s288c autofl DR=0.21;TORC1 bypass gr=3
Cc1cccc(C(=O)NNC(=S)NC(=O)c2ccccc2)c1,109,105,155*,100,111,.,.,.,.,.,0.9,
O=C(C1CCN(S(=O)(=O)c2cccs2)CC1)N1CCCCC1,94,98,90,100,96,.,.,.,.,.,.,
CCOC(=O)c1ccccc1NC(=O)COC(=O)c1ccccc1C(=O)N(C)c1ccccc1,100,91,122,97,117,.,.,.,.,.,.,
COc1ccc(S(=O)(=O)c2ccc(OC)c(OC)c2)cc1OC,98,106,98,96,101,.,.,.,.,.,.,
O=C(COC(=O)c1ccc2ccccc2c1)Nc1ncc(C(F)(F)F)cc1Cl,100,93,93,100,91,.,.,.,.,.,.,

# Screens from PubChem BioAssay.
